Where a name gives a salt, the structure may show the parent alone. ± gives the standard deviation of the averaged measurements.

Holding throughout (test): growth (OD600 after 10 h); higher = more growth (less inhibition)
The subject of test [1] is E. coli TESEC Alr+ wild-type control. The note with it: compound 0.1 mM; raw OD600 reference: median of DMSO wells 0.241, cell-free background 0.041. The protocol: (§1)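 TESEC Mtb Alr E. coli, or the Alr+ wild-type control, in 384-well plates with Prestwick library compounds at 0.1 mM and 1% DMSO, across arabinose induction levels of 1E3 to 1E7 nM. Growth is read as OD600 after 10 h at 37 °C in triplicate biological replicates.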

For test [2], the system named is E. coli TESEC Mtb Alr. The note with it: compound 0.1 mM. As to the method: as §1
Test [3] relates to E. coli TESEC Mtb Asd. The settings on record: compound 0.1 mM. The protocol: (§2)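 TESEC E. coli strains in which the native enzyme is deleted and replaced by arabinose-inducible Mtb Asd, DapB, CysH or TrpD, each grown in its selective medium. Strains were screened against the Prestwick library at 0.1 mM and 1% DMSO in 384-well format at low and high arabinose induction. Growth is read as OD600 after 10 h in triplicate.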

Test [4] deals with E. coli TESEC Mtb Alr. The note with it: compound 0.1 mM. The protocol:
(§3)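 TESEC Mtb Alr E. coli (ΔaraC ΔtolC ΔentC Δalr ΔdadX, arabinose-inducible Mtb Alr) or the Alr+ wild-type control strain, grown in defined M9-fructose medium without D-alanine in 96-well plates with Prestwick library compounds at 0.1 mM and 1% DMSO. Low Alr induction is 0.1 µM arabinose and high induction is 10 mM arabinose.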
This is another data set of the same source.

The test system of test [5] is E. coli TESEC Mtb DapB. The note with it: compound 0.1 mM. The protocol: as §2
Test [6] relates to E. coli TESEC Alr+ wild-type control. The settings on record: compound 0.1 mM; raw OD600 reference: median of DMSO wells 0.49, cell-free background 0.052. The protocol:
as §3

Where [7] appears, read: arabinose induction (level): High, raw OD600 reference: median of DMSO wells 0.331, cell-free background 0.041.
Setting [8] is: arabinose induction (level): Low, raw OD600 reference: median of DMSO wells 0.417, cell-free background 0.041.
Setting [9] is: arabinose 100 nM, raw OD600 reference: median of DMSO wells 0.413, cell-free background 0.052.
Where [10] appears, read: arabinose 10000000 nM, raw OD600 reference: median of DMSO wells […], cell-free background 0.052.
Where [11] appears, read: arabinose induction (level): High, raw OD600 reference: median of DMSO wells […], cell-free background 0.041.
Where [12] appears, read: arabinose induction (level): Low, raw OD600 reference: median of DMSO wells 0.227, cell-free background 0.041.

Turning to `CCC[C@H](N[C@@H](C)C(=O)N1[C@H](C(=O)O)C[C@@H]2CCCC[C@@H]21)C(=O)OCC` [Perindopril], the growth in test [1] is 0.252 ± 0.01; in test [2] (arabinose 1000 nM, raw OD600 reference: median of DMSO wells 0.294, cell-free background 0.041), 0.309 ± 0.0092; in test [2] (arabinose 10000 nM, raw OD600 reference: median of DMSO wells 0.264, cell-free background 0.041) it was 0.286 ± 0.0037; in test [2] (arabinose 100000 nM, raw OD600 reference: median of DMSO wells 0.201, cell-free background 0.041) it was 0.208 ± 0.016; in test [2] (arabinose 1000000 nM, raw OD600 reference: median of DMSO wells 0.193, cell-free background 0.041), 0.198 ± 0.024; in test [2] (arabinose 10000000 nM, raw OD600 reference: median of DMSO wells 0.146, cell-free background 0.041) it was 0.149 ± 0.0041. The growth worked out at 0.225 ± 0.016 in test [3] (setting [7]), 0.392 ± 0.033 in test [3] (setting [8]), 0.431 ± 0.0091 in test [4] (setting [9]) and 0.325 ± 0.0072 in test [4] (setting [10]).
In the case of `c1ccc(CNc2ncnc3nc[nH]c23)cc1` [Aminopurine, 6-benzyl], the growth in test [1] is 0.208 ± 0.0066; in test [3] (setting [7]), 0.279 ± 0.014; in test [3] (setting [8]) it was 0.339 ± 0.072; in test [5] (setting [11]), 0.169 ± 0.0055; in test [5] (setting [12]), 0.197 ± 0.022; in test [6], 0.509 ± 0.077. Also, the growth in test [4] (setting [9]) amounted to 0.416 ± 0.0048; in test [4] (setting [10]), 0.361 ± 0.0061.
In the case of `CO[C@H]1C[C@H](O[C@H]2[C@H](C)[C@@H](O[C@@H]3O[C@H](C)C[C@H](N(C)C)[C@H]3OC(C)=O)[C@@H](C)C[C@@]3(CO3)C(=O)[C@H](C)[C@@H](OC(C)=O)[C@@H](C)[C@@H](C)OC(=O)[C@@H]2C)O[C@@H](C)[C@@H]1OC(C)=O` [Troleandomycin], the growth amounted to 0.0738 ± 0.00081 in test [1]; 0.15 ± 0.012 in test [3] (setting [7]); 0.145 ± 0.0075 in test [3] (setting [8]); 0.165 ± 0.0054 in test [5] (setting [11]); 0.156 ± 0.0093 in test [5] (setting [12]); 0.0617 ± 0.0015 in test [6]. Further, the growth in test [4] (setting [9]) was determined as 0.112 ± 0.02; in test [4] (setting [10]), 0.0707 ± 0.017.
As to `C=C1c2cccc(O)c2C(O)=C2C(=O)[C@]3(O)C(O)=C(C(N)=O)C(=O)[C@@H](N(C)C)[C@@H]3[C@@H](O)[C@H]12` [Methacycline hydrochloride], the growth amounted to 0.0468 ± 0.0013 in test [1]; 0.05743 ± 0.00057 in test [3] (setting [7]); 0.0548 ± 0.0016 in test [3] (setting [8]); 0.0592 ± 0.0012 in test [5] (setting [11]); 0.0603 ± 0.0025 in test [5] (setting [12]); 0.0598 ± 0.0011 in test [6]. Further, the growth in test [4] (setting [9]) amounted to 0.0587 ± 0.0009; in test [4] (setting [10]) it was 0.066 ± 0.0023.
As for `CCOc1ccccc1OC(c1ccccc1)C1CNCCO1` (stereo not given) [Reboxetine mesylate], the growth is 0.203 ± 0.0099 in test [1]; 0.249 ± 0.038 in test [3] (setting [7]); 0.296 ± 0.061 in test [3] (setting [8]); 0.15 ± 0.0036 in test [5] (setting [11]); 0.183 ± 0.021 in test [5] (setting [12]); 0.542 ± 0.061 in test [6]. In addition, the growth in test [4] (setting [9]) stood at 0.402 ± 0.015; in test [4] (setting [10]) it was 0.336 ± 0.022.
As for `COc1cc(N)c(Cl)cc1C(=O)NC1CCN(CCCOc2ccc(F)cc2)CC1OC` (stereo not given) [Cisapride], the growth was 0.2147 ± 0.0012 in test [1]; 0.222 ± 0.017 in test [3] (setting [7]); 0.357 ± 0.041 in test [3] (setting [8]); 0.171 ± 0.003 in test [5] (setting [11]); 0.186 ± 0.0052 in test [5] (setting [12]); 0.552 ± 0.1 in test [6]. In addition, the growth in test [4] (setting [9]) was 0.41 ± 0.011; in test [4] (setting [10]), 0.458 ± 0.038.

These data come from the supplement of paper PMC9262897, “Low-cost anti-mycobacterial drug discovery using engineered E. coli” (Nature Communications, 2022).
